Results from publication PMC4931317.

Molecular target: U3 small nucleolar RNA-associated protein 4 (UniProt Q06679)
Assay: cross-link between two proteins

Chain of U3 small nucleolar RNA-associated protein 4 (Q06679 whole entry): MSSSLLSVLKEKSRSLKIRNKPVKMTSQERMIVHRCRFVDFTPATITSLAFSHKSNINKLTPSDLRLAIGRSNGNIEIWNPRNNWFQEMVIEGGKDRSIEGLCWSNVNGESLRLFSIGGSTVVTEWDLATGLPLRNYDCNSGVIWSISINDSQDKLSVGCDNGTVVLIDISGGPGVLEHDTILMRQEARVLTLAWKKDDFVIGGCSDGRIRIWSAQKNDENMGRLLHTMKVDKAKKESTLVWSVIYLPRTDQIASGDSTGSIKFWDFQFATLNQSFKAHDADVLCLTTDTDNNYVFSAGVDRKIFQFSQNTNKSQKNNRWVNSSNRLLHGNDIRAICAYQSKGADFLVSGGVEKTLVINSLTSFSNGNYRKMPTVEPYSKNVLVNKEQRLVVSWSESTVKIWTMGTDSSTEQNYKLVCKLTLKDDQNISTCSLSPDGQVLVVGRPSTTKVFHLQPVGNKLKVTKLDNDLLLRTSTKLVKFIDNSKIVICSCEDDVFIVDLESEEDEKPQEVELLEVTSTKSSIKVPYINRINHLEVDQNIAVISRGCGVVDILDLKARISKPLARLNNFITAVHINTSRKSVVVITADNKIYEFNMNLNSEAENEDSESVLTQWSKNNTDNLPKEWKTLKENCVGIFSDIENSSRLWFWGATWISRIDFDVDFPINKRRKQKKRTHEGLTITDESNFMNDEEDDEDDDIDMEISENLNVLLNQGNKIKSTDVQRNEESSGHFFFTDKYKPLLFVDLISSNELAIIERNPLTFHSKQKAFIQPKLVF

U3 small nucleolar RNA-associated protein 8, P53276
listed as a hit: yes
